This is part of a sample that, as a whole, favours compounds with a hit. Of some 83,000 tested, about 20% had one in any assay.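 How to read the values: 0–100, growth inhibition (40 = 60% inhibited); 0, no net growth; -100 to 0, cell death (-40 = 40% of starting cells died; -100 = all dead).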 Values without a mark were called inactive. Calls of active or inactive are those of the source. Rule for the calls: active = growth percent below 10; inactive = the rest.

Among the test systems are NCI-H23 lung; NCI-H226 lung; NCI-H322M lung; HOP-62 NSCLC; NCI-H460 lung; HOP-92 NSCLC; 786-0 renal; COLO 205 colon; DU-145 prostate; K-562 leukemia; MALME-3M melanoma; MDA-MB-231 breast; RXF 393 renal; SF-268 CNS; SF-295 CNS; SF-539 CNS; UACC-257 melanoma; M14 melanoma; A549/ATCC NSCLC.
Holding throughout (assay): NCI-60 one-dose screen, 48 h (100 = growth as untreated, 0 = no growth, -100 = all killed)
Holding throughout (details): 10 µM unless noted

With `CSc1nc(Nc2ccc(S(=O)(=O)Nc3ccon3)cc2)c(C#N)c(-c2ccc(Cl)cc2)n1`, the growth in the experiment on NCI-H23 lung was 94.2%; in the experiment with NCI-H226 lung, 95%; in the experiment on NCI-H322M lung, 98.3%; in the experiment on HOP-62 NSCLC, 106%; with NCI-H460 lung, 112%; with HOP-92 NSCLC, 109%. Also, the growth was 94.7% with 786-0 renal; 108% in the experiment on COLO 205 colon; 106% with DU-145 prostate; -0.642% (active) with K-562 leukemia; 111% in the experiment with MALME-3M melanoma; 102% in the experiment on MDA-MB-231 breast. For the same compound, the growth with RXF 393 renal is 110%; in the experiment with SF-268 CNS, 105%; in the experiment on SF-295 CNS, 113%; in the experiment on SF-539 CNS, 106%; with UACC-257 melanoma it was 112%; in the experiment with M14 melanoma, 88.1%.
With `Fc1ccc(-c2nn3c(-c4cc(C(F)(F)F)cc(C(F)(F)F)c4)nnc3s2)cc1`, the growth in the experiment on NCI-H23 lung was 45.5%; with NCI-H226 lung, 6.11% (active); with NCI-H322M lung, 56.3%; with HOP-62 NSCLC, -11.5% (active); in the experiment with NCI-H460 lung, 4.16% (active); in the experiment with HOP-92 NSCLC, -20.5% (active). Moreover, the growth in the experiment on A549/ATCC NSCLC was 33.3%; in the experiment on COLO 205 colon, 73.1%; in the experiment with DU-145 prostate, 87.1%; with K-562 leukemia it was 68.8%; with MALME-3M melanoma, 43.8%; with MDA-MB-231 breast, 39.5%. Besides, the growth in the experiment on SF-268 CNS was 37.3%; in the experiment on SF-295 CNS it was 38.4%; in the experiment with SF-539 CNS, 39.7%; in the experiment on UACC-257 melanoma it was 76.7%; with M14 melanoma, 64.6%.
`CCCCCCCCCCN1CCC(N2CCCCC2)CC1`: the growth with NCI-H23 lung was 38%; in the experiment on NCI-H226 lung it was 69.5%; in the experiment with NCI-H322M lung, 88%; with HOP-62 NSCLC, -64.7% (active); with NCI-H460 lung, -37.9% (active); in the experiment on HOP-92 NSCLC, -12.4% (active). Also, the growth in the experiment with 786-0 renal is -93.1% (active); in the experiment on COLO 205 colon, -85.7% (active); in the experiment with DU-145 prostate it was 54.3%; with K-562 leukemia it was -75.6% (active); in the experiment on MALME-3M melanoma, -43.9% (active); in the experiment on MDA-MB-231 breast it was -36.3% (active). Further, the growth with SF-268 CNS is 39.8%; with SF-295 CNS, 2.51% (active); with SF-539 CNS it was -80.4% (active); in the experiment on UACC-257 melanoma, -91.2% (active); in the experiment with M14 melanoma, -79.4% (active).
For the compound `CC12CCC3C(=CCc4cc(O)ccc43)C1CCC2=O` (configuration not stated), the growth is 103% with NCI-H23 lung; 102% in the experiment with NCI-H226 lung; 94.9% with NCI-H322M lung; 99.2% with HOP-62 NSCLC; 108% with NCI-H460 lung; 99.4% in the experiment on HOP-92 NSCLC. For the same compound, the growth in the experiment with 786-0 renal is 105%; in the experiment on COLO 205 colon it was 111%; with DU-145 prostate, 115%; in the experiment on K-562 leukemia, 91.5%; in the experiment with MALME-3M melanoma, 90.5%; with MDA-MB-231 breast it was 102%. Also, the growth is 113% with RXF 393 renal; 106% in the experiment with SF-268 CNS; 92% in the experiment with SF-295 CNS; 102% with SF-539 CNS; 113% with UACC-257 melanoma; 105% in the experiment on M14 melanoma.
Regarding `Cc1[nH]cnc1/C=C1\SC(N2CCCCC2)=NC1=O`, the growth with NCI-H23 lung is 101%; with NCI-H226 lung it was 96.2%; in the experiment with NCI-H322M lung, 123%; with HOP-62 NSCLC it was 105%; in the experiment on NCI-H460 lung, 109%; with HOP-92 NSCLC, 100%. Further, the growth in the experiment on A549/ATCC NSCLC was 96.8%; in the experiment with 786-0 renal it was 94.7%; in the experiment on DU-145 prostate, 125%; in the experiment with K-562 leukemia it was 96.8%; in the experiment on MDA-MB-231 breast it was 96.8%; with RXF 393 renal it was 96.3%. Moreover, the growth in the experiment on SF-268 CNS was 114%; in the experiment with SF-295 CNS, 130%; with SF-539 CNS, 100%; with UACC-257 melanoma, 105%; with M14 melanoma, 103%.

Source of the values: PubChem BioAssay (NCI).
